Reference: PubChem BioAssay (NCATS)
“And” between values parts separate entries of the source, which are not always exact repeats. Equal entries are not always repeated. Inconclusive results are not listed. Where a structure was tested more than once in an assay, its records may differ in their call. The source made the active and inactive calls. The call rests on the fitted dose curve; in most records, active means well fitted curve in the direction sought with a large enough effect; inconclusive means small, poorly fitted or top-dose-only effect, or another doubt; inactive means no such curve, though single readings can be large; an effect the other way counts as inactive or inconclusive.

Experiments:
[1] = Viability qHTS for spleen associated tyrosine kinase inhibitor (SYKi) naive MV4-11 cells (AID 1963823); further: nearly all actives have a fitted effect of over 40% in size
In short: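 Luminescence from CellTiter-Glo, developed 10 min at room temperature, gave viability of MV4-11 cells never exposed to SYK inhibitor. Cells (500/well) had been incubated with compounds for 72 hr under standard culture conditions.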

[2] = Viability qHTS for spleen associated tyrosine kinase inhibitor (SYKi) drug resistant MV4-11 cells (AID 1963824); further: nearly all actives have a fitted effect of over 35% in size
In short: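 SYK inhibitor-resistant MV4-11 AML cells, 500 per well, added to predispensed compounds and incubated 72 hr at 37 C, 5% CO2. Viability measured by CellTiter-Glo luminescence after 10 min at room temperature.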

[3] = Cellular viability qHTS for adrenocortical cancer (ACC) cell line SW-13 (AID 1963989); conditions: SW-13 ACC cells viability, CellTiter-Glo, 48 h; activity (max response): stronger effect = lower value; further: nearly all actives have a fitted effect of over 65% in size;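 on activity (max response): cells grown in serum-free medium with ITS supplement; on the % scale 0 is the no-effect control and ±100 the full control effect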
In short: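 Compound titrations (up to 46 uM final, in DMSO) were applied to SW-13 cells for 48 h at 37C/5% CO2. Reading used CellTiter-Glo after 20 min at room temperature; fitted curves yielded IC50 and efficacy.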

[4] = Cellular viability qHTS for adrenocortical cancer (ACC) cell line NCI-H295R (AID 1963990); further: nearly all actives have a fitted effect of over 60% in size
In short: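 Readout: CellTiter-Glo luminescence, 20 min RT. Exposure: 48 h, 37C/5% CO2. Cells: NCI-H295R, ITS-DMEM serum-free. Range: up to 46 uM. Analysis: 4PL fit, IC50 plus efficacy.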
Potency means the concentration at half of the fitted maximal effect.

Structure (SMILES) | Potency [1] | Potency [2] | activity (max response) [3] | Potency [4] | Potency [3]
CN(C)CCOc1ccccc1Cc1ccccc1 | inactive | inactive | 9.36% (inactive) | inactive | 
O=C(O)CCNC(=O)c1ccccc1 | inactive | inactive | 1.23% (inactive) | inactive | 
CCN1C(=O)N2Cc3cc(OC)cc(OC)c3[C@@H](C)C=C2C12CCN(Cc1cc(C)cc(C)c1)CC2 | 18.6 µM (active) | 14.8 µM (active) |  | 25.1 µM (active) | 28.2 µM (active)
C[C@]12C[C@H](O)[C@H]3[C@@H](CCC4=CC(=O)CC[C@@]43C)[C@@H]1CC[C@@H]2C(=O)CO | inactive | inactive | 4.71% (inactive) | inactive | 
NS(=O)(=O)c1cc2c(cc1C(F)(F)F)NCNS2(=O)=O | inactive | inactive | -4.83% (inactive) | inactive | 
O=[N+]([O-])c1ccc(-c2nc(-c3ccc(F)cc3)c(-c3ccncc3)[nH]2)cc1 | 14.8 µM (active) and 5.17 µM (active) | inactive and 9.34 µM (active) and 2.06 µM (active) | -1.63% (inactive) | inactive | 
COc1cc(OC)cc(OC)c1 | inactive | inactive | 5.62% (inactive) | inactive | 
Cc1cccc(C)c1NC(=O)CN(CC(=O)O)CC(=O)O | inactive | inactive | 9.48% (inactive) | inactive | 
CN(C)C(=S)SC(=S)N(C)C | 1.68 µM (active) | 1.68 µM (active) |  | 2.31 µM (active) | 9.2 µM (active)
C/C=C/c1ccc(OC)cc1 | inactive | inactive | 7.49% (inactive) | inactive | 
COc1ccc([C@@H]2Sc3ccccc3N(CCN(C)C)C(=O)[C@@H]2OC(C)=O)cc1 | inactive | 7.5 µM (active) and inactive | -9.3% (inactive) and 4.69% (inactive) | inactive | 
CCCOc1ccn2c(C(C)=O)cc(-c3ccccc3S(C)(=O)=O)c2c1 | 20.9 µM (active) | 14.8 µM (active) | 0.517% (inactive) | inactive | 
C=CC(=O)Nc1cccc(Oc2nc(Nc3ccc(N4CCN(C)CC4)cc3)nc3ccsc23)c1 | 2.63 µM (active) | 3.32 µM (active) |  | 5.01 µM (active) | 3.16 µM (active)
O=C1c2ccccc2C(=O)C1c1ccc(Br)cc1 | inactive | inactive | 7.53% (inactive) | inactive | 
COc1ccc(-c2c(C)nn3c(NCCN4CCOCC4)cc(C)nc23)cc1OC | 8.33 µM (active) | 9.2 µM (active) | 10.9% (inactive) | inactive | 
CC(C)n1nc(-c2cc3cc(O)ccc3[nH]2)c2c(N)ncnc21 | 0.116 µM (active) | 668 nM (active) and 291 nM (active) |  | 2.31 µM (active) and 10 µM (active) | 5.8 µM (active) and 14.1 µM (active)
CC(=O)OCC(=O)[C@@]1(O)CC[C@H]2[C@@H]3CCC4=CC(=O)CC[C@]4(C)[C@H]3C(=O)C[C@@]21C | inactive | inactive | -12.6% (inactive) and -6.75% (inactive) | inactive | 
COc1ccc(CCN2CCC(Nc3nc4ccccc4n3Cc3ccc(F)cc3)CC2)cc1 | 4.22 µM (active) | 8.41 µM (active) |  | 14.6 µM (active) | 20.6 µM (active)
CC(C)(O)[C@H]1CC[C@@](C)([C@H]2[C@@H](O)C[C@@]3(C)[C@@H]4C[C@H](O[C@@H]5O[C@H](CO)[C@@H](O)[C@H](O)[C@H]5O)[C@H]5C(C)(C)[C@@H](O[C@@H]6OC[C@@H](O)[C@H](O)[C@H]6O)CC[C@@]56C[C@@]46CC[C@]23C)O1 | inactive | inactive | 1.01% (inactive) | inactive | 
CONC(=O)Nc1ccc(-c2sc3c(c2CN(C)Cc2ccccc2)c(=O)n(-c2ccccc2)c(=O)n3Cc2c(F)cccc2F)cc1 | 16.6 µM (active) | 16.6 µM (active) | -8.17% (inactive) | inactive | 
Cc1ccc(S(=O)(=O)Cc2nc(-c3ccc(C(=O)NCc4cccnc4)cc3)oc2C)cc1 | 0.0118 µM (active) | 0.0105 µM (active) |  | 0.0501 µM (active) | 0.199 µM (active)
CCC1(c2cnc[nH]2)Cc2ccccc2C1 | inactive | inactive | -4.6% (inactive) | inactive | 
COc1ccc2nc3n[nH]c(C)c3c(NCCOCCO)c2c1 | 18.4 µM (active) and 9.34 µM (active) | 16.4 µM (active) and 13.2 µM (active) | 0.542% (inactive) | inactive | 
CCc1cc2c(cc1N1CCC(N3CCOCC3)CC1)C(C)(C)c1[nH]c3cc(C#N)ccc3c1C2=O | 0.178 µM (active) | 0.632 µM (active) | -11.5% (inactive) | inactive | 
CCCCS(=O)(=O)N[C@@H](Cc1ccc(OCCCCC2CCNCC2)cc1)C(=O)O | inactive | inactive | 11.9% (inactive) | inactive | 
C=CC(=O)Nc1cc(Nc2nccc(-c3cn(C)c4ccccc34)n2)c(OC)cc1N(C)CCN(C)C | 1.46 µM (active) | 0.934 µM (active) |  | 3.98 µM (active) | 2 µM (active)

Structure (SMILES) | Potency [1] | Potency [2] | activity (max response) [3] | Potency [4] | Potency [3]
Cc1ccccc1OCC(O)CO (stereo unspecified) | inactive | inactive | -4.04% (inactive) | inactive | 
CCC(=O)NS(=O)(=O)c1ccc(-c2c(-c3ccccc3)noc2C)cc1 | inactive | 8.2 µM (active) | -1.9% (inactive) | inactive | 
CCn1ccnc1CC1COc2ccccc2O1 (stereo unspecified) | inactive | inactive | 8.12% (inactive) | inactive | 
COc1ccc(CNC(=O)c2cc(-c3cncc(Cl)c3)cnc2-c2ccccn2)nc1OC | inactive | inactive | -20.5% (inactive) | inactive | 
CC[C@@](C)(Nc1ccnc(-c2c[nH]c3ncccc23)n1)C(=O)NCC(F)(F)F | 14.6 µM (active) | 16.4 µM (active) | 0.931% (inactive) | inactive | 
CC(COc1ccccc1)NN (stereo unspecified) | inactive | inactive | 12.2% (inactive) | inactive | 
CC[C@]12C=CCN3CC[C@@]4(c5cc([C@@]6(C(=O)OC)C[C@H]7C[C@@H](C(C)(F)F)CN(Cc8c6[nH]c6ccccc86)C7)c(OC)cc5N(C)[C@H]4[C@@](O)(C(=O)OC)[C@@H]1OC(C)=O)[C@@H]32 | 0.0555 µM (active) | 0.0494 µM (active) |  | 0.548 µM (active) | 0.123 µM (active)
CCOC(=O)c1ccc(N)cc1 | inactive | inactive |  | inactive | 
CCN(CC)CCOC(=O)c1ccc(N)cc1 | inactive | inactive | 7.42% (inactive) | inactive | 
Cn1ncc2cc(-c3cnc(N)c(Cl)c3N3CCC4(CCNC4=O)CC3)ccc21 | 2.31 µM (active) and 1.48 µM (active) | 2.59 µM (active) and 2.95 µM (active) |  | inactive | 
NCC1CCN(c2nccc(-c3ccc4ccccc4c3)n2)CC1 | 1.16 µM (active) | 1.16 µM (active) |  | 10 µM (active) | 
CN1CCC[C@@H]1c1cccnc1 | inactive | inactive | -8.92% (inactive) | inactive | 
C(=C\c1ccccc1)/CN1CCN(C(c2ccccc2)c2ccccc2)CC1 | inactive | inactive | -1.91% (inactive) | inactive | 
Cc1c[nH]c(/C=C2\C(=O)Nc3ccccc32)c1CCC(=O)O | 0.468 µM (active) | 1.16 µM (active) and 1.32 µM (active) |  | inactive | 
O=C(OCCN1CCOCC1)c1cccnc1Nc1cccc(C(F)(F)F)c1 | inactive | inactive | -11.8% (inactive) | inactive | 
CNC(=O)Cn1cc(-c2ccc3c(c2)C(F)CC32NC(=O)N(CC(=O)N(Cc3ccc(F)cc3)C(C)C(F)(F)F)C2=O)cn1 (stereo unspecified) | 0.0417 µM (active) | 0.166 µM (active) |  | inactive | 
Cc1[nH]c(/C=C2\C(=O)Nc3ccc(F)cc32)c(C)c1C(=O)NCCN1CCCC1 | 51.7 nM (active) and 14.4 nM (active) | 73.1 nM (active) and 32.3 nM (active) |  | 10.1 µM (active) | 
O=C(NCCc1c[nH]c2ccccc12)c1cccnc1 | 0.0019 µM (active) | inactive | -4.89% (inactive) | inactive | 
Oc1c(Cl)cc(Cl)c(Cl)c1Cc1c(O)c(Cl)cc(Cl)c1Cl | 8.41 µM (active) | 5.96 µM (active) |  | 2.06 µM (active) | 1.84 µM (active)
CC1(C)OC2=C(C(=O)c3ccccc3C2=O)[C@H](NCc2ccccc2)[C@@H]1O | 2.63 µM (active) | 2.63 µM (active) |  | 3.16 µM (active) | 3.98 µM (active)
Cc1cccc(OCC(O)CNC(C)(C)C)c1C (stereo unspecified) | inactive | inactive | -1.22% (inactive) | inactive | 
CCOc1ccc(Cc2cc([C@@H]3O[C@H](CO)[C@@H](O)[C@H](O)[C@H]3O)ccc2Cl)cc1 | inactive | 18.6 µM (active) | -2.91% (inactive) | inactive | 
O=C(NCc1cccc(O)c1)Nc1nc(-c2ccncc2)cs1 | 10.3 µM (active) | 16.4 µM (active) | -22.1% (inactive) | inactive | 
CCNC(=O)Nc1ccc(-c2nc3c(c(N4CCOC[C@@H]4C)n2)CCN(C2COC2)C3)cc1 | 0.934 µM (active) | 1.86 µM (active) |  | 3.55 µM (active) | 
Cc1[nH]c(/C=C2\C(=O)Nc3ccc(S(=O)(=O)N(C)c4cccc(Cl)c4)cc32)c(C)c1C(=O)N1CCN(C)CC1 | 1.3 µM (active) and 1.32 µM (active) | 1.46 µM (active) and 2.09 µM (active) |  | 14.1 µM (active) | 17.8 µM (active)
COc1cc(N2CCN(C)CC2)ccc1Nc1nccc(-c2cn(C)c3cnccc23)n1 | 116 nM (active) and 209 nM (active) | 517 nM (active) and 590 nM (active) | -3.47% (inactive) | 25.1 µM (active) | 
